A short description of assay [1]: NCI Yeast Anticancer Drug Screen. Data for the rad50 strain (AID 155).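 Further: 0% = growth of vehicle-only cultures of the same strain.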 Conditions: S. cerevisiae rad50 strain growth inhibition, hits give high values. In short, it runs like this:
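Genetically altered yeast (DNA repair pathway); compound treatment; growth inhibition vs vehicle ctrl.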

The nature of assay [2]: NCI Yeast Anticancer Drug Screen. Data for the mec2-1 strain (AID 157). Conditions: S. cerevisiae mec2-1 strain, hits give high values. In short, it runs like this:
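Growth inhibition is read against vehicle-treated controls after compound exposure of the mec2-1 yeast strain, which is defective in DNA damage repair or cell cycle control.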

A short description of assay [3]: NCI Yeast Anticancer Drug Screen. Data for the sgs1 mgt1 strain (AID 161).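 Further: 0% = growth of cultures given vehicle only.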 To be noted: S. cerevisiae sgs1 mgt1 strain, hits give high values. In a few lines: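 This yeast growth screen uses a strain with defined DNA-repair lesions; compound-treated growth is compared with vehicle-treated growth.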
Assay [4] in a line: NCI Yeast Anticancer Drug Screen. Data for the cln2 rad14 strain (AID 165).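 Further: 0% = growth equal to vehicle treated cultures.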 To be noted: S. cerevisiae cln2 rad14 strain, hits give high values. In a few lines: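 Growth inhibition, relative to vehicle-treated controls, is the read-out. The test organism is a yeast strain with defined genetic alterations, cln2 rad14.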
A short description of assay [5]: NCI Yeast Anticancer Drug Screen. Data for the bub3 strain (AID 167). To be noted: S. cerevisiae bub3 mutant strain, hits give high values. In a few lines:
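Yeast carrying a defined mutation is treated with each compound, and growth is compared with that of vehicle-exposed cells to give inhibition.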

A short description of assay [6]: NCI Yeast Anticancer Drug Screen. Data for the mlh1 rad18 strain (AID 175). To be noted: S. cerevisiae mlh1 rad18 strain growth inhibition, hits give high values. In a few lines: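 Cells of a genetically altered yeast strain, deficient in DNA damage repair, were treated with compound. Their growth was then compared with that of vehicle-treated cultures to give inhibition.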

[7] abbreviates: at 5.0 µM (retest, dose inferred, filed as 0.5).
Setting [8] is: at 50.0 µM (retest, dose inferred, filed as 5.0).

About 79,000 compounds went through this panel and 15% of them were active in at least one assay; those are over-represented in the sample as a whole. Unmarked numbers belong to inactive results. The source made the active and inactive calls. No stated cut-off is given here; in the data, active means growth inhibition above about 70%; inactive means the rest.

In PubChem BioAssay (NCI) one finds growth inhibition data, which are given here for nine molecules.

As to `O=[N+]([O-])c1ccc(-c2ccccc2Cl)c([N+](=O)[O-])c1`, the growth inhibition in assay [1] (setting [7]) was 2%; in assay [1] (setting [8]) it was 95% (active); in assay [1] (at 50.0 µM), 95.8% (active); in assay [2] (setting [7]), -7%; in assay [2] (setting [8]) it was 92% (active); in assay [2] (at 50.0 µM), 95.7% (active). Further, the growth inhibition is 6% in assay [3] (setting [7]); 96% (active) in assay [3] (setting [8]); 91.2% (active) in assay [3] (at 50.0 µM); -8% in assay [4] (setting [7]); 83% (active) in assay [4] (setting [8]); 80.1% (active) in assay [4] (at 50.0 µM). Further, the growth inhibition in assay [5] (setting [7]) is -6%; in assay [5] (setting [8]) it was 93% (active); in assay [5] (at 50.0 µM), 95.8% (active); in assay [6] (setting [7]), 5%; in assay [6] (setting [8]) it was 97% (active); in assay [6] (at 50.0 µM), 93.7% (active).
Regarding `O=C(CCc1c[nH]c2ccccc12)c1ccccc1O`, the growth inhibition in assay [1] (setting [7]) is 2%; in assay [1] (setting [8]) it was 5%; in assay [1] (at 50.0 µM), 17.5%; in assay [2] (setting [7]), -1%; in assay [2] (setting [8]), 14%; in assay [2] (at 50.0 µM) it was 22.1%. Further, the growth inhibition is 5% in assay [3] (setting [7]); 16% in assay [3] (setting [8]); 59.3% in assay [3] (at 50.0 µM); -13% in assay [4] (setting [7]); -18% in assay [4] (setting [8]); -21.4% in assay [4] (at 50.0 µM). Also, the growth inhibition is 2% in assay [5] (setting [7]); 14% in assay [5] (setting [8]); 73.8% (active) in assay [5] (at 50.0 µM); -5% in assay [6] (setting [7]); 12% in assay [6] (setting [8]); 43.4% in assay [6] (at 50.0 µM).
Take `NS(=O)(=O)c1ccc(N=Cc2c3ccccc3nc3cc(Cl)ccc23)cc1`: the growth inhibition was 10% in assay [1] (setting [7]); 34% in assay [1] (setting [8]); 46.4% in assay [1] (at 50.0 µM); 12% in assay [2] (setting [7]); 28% in assay [2] (setting [8]); 49.1% in assay [2] (at 50.0 µM). In addition, the growth inhibition in assay [3] (setting [7]) is 16%; in assay [3] (setting [8]), 39%; in assay [3] (at 50.0 µM), 53.1%; in assay [4] (setting [7]) it was 3%; in assay [4] (setting [8]) it was 12%; in assay [4] (at 50.0 µM), 8.05%. For the same molecule, the growth inhibition in assay [5] (setting [7]) is 19%; in assay [5] (setting [8]) it was 38%; in assay [5] (at 50.0 µM), 27.6%; in assay [6] (setting [7]), 17%; in assay [6] (setting [8]), 38%; in assay [6] (at 50.0 µM), 58.9%.
As to `CCN(CC)c1ccc(/C=C2/C[N+](C)(C)C/C(=C/c3ccc(N(CC)CC)cc3)C2=O)cc1`, the growth inhibition is -17% in assay [1] (setting [7]); 95% (active) in assay [1] (setting [8]); 79.5% (active) in assay [1] (at 50.0 µM); -19% in assay [2] (setting [7]); 91% (active) in assay [2] (setting [8]); 78.5% (active) in assay [2] (at 50.0 µM). In addition, the growth inhibition is -13% in assay [3] (setting [7]); 97% (active) in assay [3] (setting [8]); 79.2% (active) in assay [3] (at 50.0 µM); 4% in assay [4] (setting [7]); 95% (active) in assay [4] (setting [8]); 76.5% (active) in assay [4] (at 50.0 µM). Moreover, the growth inhibition in assay [5] (setting [7]) was -20%; in assay [5] (setting [8]), 80% (active); in assay [5] (at 50.0 µM), 81.5% (active); in assay [6] (setting [7]), -6%; in assay [6] (setting [8]), 96% (active); in assay [6] (at 50.0 µM), 82.2% (active).
As for `CCCc1cc2c(cc1CN(C#N)Cc1cc3c(cc1CCC)OCO3)OCO2`, the growth inhibition was -4% in assay [1] (setting [7]); 54% in assay [1] (setting [8]); 95.3% (active) in assay [1] (at 50.0 µM); 2% in assay [2] (setting [7]); 84% (active) in assay [2] (setting [8]); 96.3% (active) in assay [2] (at 50.0 µM). Moreover, the growth inhibition in assay [3] (setting [7]) was 1%; in assay [3] (setting [8]), 57%; in assay [3] (at 50.0 µM), 93.2% (active); in assay [4] (setting [7]), -2%; in assay [4] (setting [8]) it was 60%; in assay [4] (at 50.0 µM) it was 95.8% (active). Besides, the growth inhibition in assay [5] (setting [7]) was -4%; in assay [5] (setting [8]), 87% (active); in assay [5] (at 50.0 µM), 97% (active); in assay [6] (setting [7]), -1%; in assay [6] (setting [8]), 73% (active); in assay [6] (at 50.0 µM), 95% (active).
With `CC/C(=C(\CC)c1ccc(OCCN2CCOCC2)cc1)c1ccc(OCCN2CCOCC2)cc1`, the growth inhibition in assay [1] (setting [7]) was 47%; in assay [1] (setting [8]), 63%; in assay [1] (at 50.0 µM) it was 82.8% (active); in assay [2] (setting [7]) it was 36%; in assay [2] (setting [8]), 62%; in assay [2] (at 50.0 µM) it was 70.5% (active). Further, the growth inhibition in assay [3] (setting [7]) was 67%; in assay [3] (setting [8]), 88% (active); in assay [3] (at 50.0 µM) it was 89% (active); in assay [4] (setting [7]), 62%; in assay [4] (setting [8]), 64%; in assay [4] (at 50.0 µM) it was 83.5% (active). Moreover, the growth inhibition was 59% in assay [5] (setting [7]); 68% in assay [5] (setting [8]); 79.9% (active) in assay [5] (at 50.0 µM); 30% in assay [6] (setting [7]); 72% (active) in assay [6] (setting [8]); 87.8% (active) in assay [6] (at 50.0 µM).
Turning to `c1ccc(-n2ncc3ccc4cccn4c32)cc1`, the growth inhibition was -4% in assay [1] (setting [7]); -2% in assay [1] (setting [8]); 63.9% in assay [1] (at 50.0 µM); 3% in assay [2] (setting [7]); 9% in assay [2] (setting [8]); 38.1% in assay [2] (at 50.0 µM). Moreover, the growth inhibition in assay [3] (setting [7]) is -15%; in assay [3] (setting [8]), 40%; in assay [3] (at 50.0 µM), 55%; in assay [4] (setting [7]), -13%; in assay [4] (setting [8]) it was 25%; in assay [4] (at 50.0 µM), 13.1%. Moreover, the growth inhibition in assay [5] (setting [7]) is 17%; in assay [5] (setting [8]), 16%; in assay [5] (at 50.0 µM) it was 91.3% (active); in assay [6] (setting [7]) it was 12%; in assay [6] (setting [8]), 40%; in assay [6] (at 50.0 µM), 47.7%.
For `Cc1ccc(O)c(C(c2ccc([N+](=O)[O-])cc2)c2cc(C)ccc2O)c1`, the growth inhibition is 68% in assay [1] (setting [7]); 95% (active) in assay [1] (setting [8]); 91.2% (active) in assay [1] (at 50.0 µM); 90% (active) in assay [2] (setting [7]); 98% (active) in assay [2] (setting [8]); 92.9% (active) in assay [2] (at 50.0 µM). Also, the growth inhibition was 51% in assay [3] (setting [7]); 57% in assay [3] (setting [8]); 39% in assay [3] (at 50.0 µM); 73% (active) in assay [4] (setting [7]); 53% in assay [4] (setting [8]); 89.7% (active) in assay [4] (at 50.0 µM). Also, the growth inhibition in assay [5] (setting [7]) is 93% (active); in assay [5] (setting [8]), 52%; in assay [5] (at 50.0 µM) it was 90.9% (active); in assay [6] (setting [7]), 84% (active); in assay [6] (setting [8]) it was 96% (active); in assay [6] (at 50.0 µM), 91.3% (active).
Consider `Cc1ccccc1N=Nc1ccccc1`, for which the growth inhibition in assay [1] (setting [7]) is 21%; in assay [1] (setting [8]), 98% (active); in assay [1] (at 50.0 µM), 99.4% (active); in assay [2] (setting [7]), 17%; in assay [2] (setting [8]) it was 99% (active); in assay [2] (at 50.0 µM) it was 99.4% (active). Also, the growth inhibition in assay [3] (setting [7]) was 22%; in assay [3] (setting [8]), 99% (active); in assay [3] (at 50.0 µM), 99.5% (active); in assay [4] (setting [7]), 12%; in assay [4] (setting [8]), 98% (active); in assay [4] (at 50.0 µM), 99.3% (active). Also, the growth inhibition in assay [5] (setting [7]) is 48%; in assay [5] (setting [8]), 98% (active); in assay [5] (at 50.0 µM) it was 99.3% (active); in assay [6] (setting [7]), 39%; in assay [6] (setting [8]), 98% (active); in assay [6] (at 50.0 µM), 99.4% (active).
